Laboratory results as given in PubChem BioAssay (NCATS).
Records with an inconclusive call do not appear. The source made the active and inactive calls. Calls follow the shape of the dose curve; as a rule, active = well fitted cell-killing curve with a large enough effect; inconclusive = small, poorly fitted or top-dose-only effect, or effect the other way; inactive = no such curve, though single readings can be large or run the other way.

Assay: qHTS of pediatric cancer cell lines to identify multiple opportunities for drug repurposing: Confirmatory screen for NB-EBc1 cells (AID 1347115);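 also: cells exposed to compound for 48 h before the viability read; nearly all actives have a fitted effect of over 45% in size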
Conditions: NB-EBc1 neuroblastoma cells, viability (cytotoxicity); series mostly up to 45.9 µM; activity change, negative = cytotoxic: at the top concentration
Outline: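 Cells (500-1,000/well) in growth media were settled 5 h at 37 degrees C, then given compounds for 48 h. Viability was read as CellTiter-Glo luminescence. Primary runs used MIPE at 11 points (0.78 nM-46 µM) and NPC at 8 points (0.59 nM-46 µM); follow-ups used 11 points.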
% is scaled to controls: 0 for no effect and ±100 for the full control effect; potency is read from the fitted curve at half-maximal effect.

Row | Compound | activity change, negative = cytotoxic | Potency
1 | COc1cc2ncnc(Nc3cc(Br)c(O)c(Br)c3)c2cc1OC | -20.5% (inactive) | –
2 | CC[C@H](NC(=O)[C@H](C)NC)C(=O)N1C[C@@H](O)C[C@H]1Cc1c(-c2[nH]c3cc(F)ccc3c2C[C@H]2C[C@H](O)CN2C(=O)[C@H](CC)NC(=O)[C@H](C)NC)[nH]c2cc(F)ccc12 | -23.9% (inactive) | –
3 | O=C1NC(=O)C(c2cnc3ccccn23)=C1c1cn2c3c(cccc13)CN(C(=O)N1CCOCC1)CC2 | – | 2.93 µM (active)
4 | CN1CCN(c2ncc(-c3cc(Cl)cc(Cl)c3Cl)c(N)n2)CC1 | -27% (inactive) | –
5 | CC(C)CN(C[C@@H](O)[C@H](Cc1ccccc1)NC(=O)O[C@H]1CO[C@H]2OCC[C@H]21)S(=O)(=O)c1ccc(N)cc1 | -26.1% (inactive) | –
6 | CC1(COc2ccc3c(c2)ncn3-c2ccc3cccc(N4CCC(N)CC4)c3n2)COC1 | 1.63% (inactive) | –
7 | N#CC(=C1Nc2ccccc2S1)c1ccnc(OCc2ccc(CN3CCOCC3)cc2)n1 | -4.05% (inactive) | –
8 | CN(C)CCN(C)C(=O)c1ccc(NC(=O)Nc2ccc(-c3nc(N4CCOCC4)c4ccn(CC(F)(F)F)c4n3)cc2)cc1 | -8.01% (inactive) | –
9 | C[C@H](c1ccc(F)cc1CCCC(=O)O)N(c1cc(F)ccc1F)S(=O)(=O)c1ccc(Cl)cc1 | -16.4% (inactive) | –
10 | FC(F)(F)c1ccc(C=Cc2nc(COc3ccc(CCCCn4ccnn4)cc3)co2)cc1 | – | 0.369 µM (active)
11 | O=C(c1ccc(F)c(F)c1Nc1ccc(I)cc1F)N1CC(O)([C@H]2CCCCN2)C1 | -32.9% (inactive) | –
12 | Cc1ccc2c(c1)C(=O)[C@]1(O)CCN(c3ccccc3)C1=N2 | -19.5% (inactive) | –
13 | Cc1nn(Cc2ccccc2Cl)c(C)c1CN(C)CC(O)COc1ccc(Cl)cc1 (stereo not given) | -21.1% (inactive) | –
14 | Nc1ccn([C@@H]2O[C@H](CO)[C@@H](O)[C@H]2O)c(=O)n1 | – | 3.29 µM (active)
15 | O=c1[nH]nc(OCCCc2ccc(Cl)cc2)c(NCc2cccnc2)c1Br | – | 13.1 µM (active)
